Among the data in PubChem BioAssay (NCI) are growth values, retold here.

About 83,000 compounds went through this panel and 20% of them were active in at least one assay; those are over-represented in the sample as a whole.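 The endpoint reported here, percent growth, reads 100 for growth as untreated, 0 for no net growth and -100 for all cells dead.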 A number with no mark means an inactive call. Active and inactive are the calls of the source. Rule for the calls: active = growth percent below 10; inactive = the rest.

Holding throughout (assay): NCI-60 one-dose screen, 48 h (100 = growth as untreated, 0 = no growth, -100 = all killed)
What all share (details): 10 µM unless noted

For experiment [1], the system named is NCI-H23 lung.
Experiment [2] has as its system NCI-H226 lung.
Experiment [3] has as its system NCI-H322M lung.
For experiment [4], the system named is HOP-62 NSCLC.
Experiment [5] relates to NCI-H460 lung.
For experiment [6], the system named is HOP-92 NSCLC.
Experiment [7] concerns NCI-H522 lung.
Experiment [8] concerns A549/ATCC NSCLC.
Experiment [9] has as its system 786-0 renal.
Experiment [10] relates to COLO 205 colon.
Experiment [11] relates to DU-145 prostate.
For experiment [12], the system named is K-562 leukemia.
The subject of experiment [13] is MALME-3M melanoma.
Experiment [14] relates to MDA-MB-231 breast.
In experiment [15] the test system is RXF 393 renal.
In experiment [16] the test system is SF-268 CNS.
Experiment [17] has as its system SF-295 CNS.
Experiment [18] deals with SF-539 CNS.
Experiment [19] relates to UACC-257 melanoma.
Experiment [20] relates to M14 melanoma.

For `CSc1ccc2c3c(n(CCCn4ccnc4)c(=O)c2c1)-c1ccccc1C3=O`, the growth in experiment [1] was 30.7%; in [2], 69.2%; in experiment [3] it was 71.7%; in [4], 34.7%; in experiment [5], 11.5%; in experiment [6] it was 83.2%. Moreover, the growth in experiment [7] is 19.3%; in experiment [8], 47.9%; in experiment [9], 20.4%; in experiment [10], 57.9%; in experiment [11] it was 28.5%; in experiment [12] it was 35.6%. For the same molecule, the growth was 87.8% in experiment [13]; 91.4% in experiment [14]; 46.3% in experiment [15]; 31.7% in experiment [16]; 12.1% in experiment [17]; 4.89% (active) in [18]. The results for the growth in [19] and in experiment [20] were 71% and 26.6%, respectively.

Turning to `COC(=O)/C(CCC=C(C)C)=C1\[C@@H](OC(C)=O)C[C@@]2(C)[C@H]1C/C(=N/O)[C@H]1[C@@]3(C)CC/C(=N\O)[C@@H](C)[C@@H]3CC[C@@]12C`, the growth is 99.5% in experiment [1]; 96.8% in [2]; 109% in [3]; 105% in experiment [4]; 105% in [5]; 95.4% in [6]. Besides, the growth in [7] is -57.1% (active); in experiment [8] it was 94%; in experiment [9] it was 96.3%; in [10], 106%; in experiment [11] it was 106%; in [12], 83.6%. For the same molecule, the growth was 119% in [13]; 86.5% in experiment [14]; 104% in [15]; 89.1% in experiment [16]; 101% in [17]; 89.4% in [18]. Besides, the growth in experiment [19] is 118%; in experiment [20], 98.6%.

As to `CN1C(=O)/C(=C/c2ccc(C(=O)Nc3ncc(Cc4cc(Cl)ccc4Cl)s3)cc2)SC1=S`, the growth in experiment [1] was 67.6%; in [2], 68.5%; in experiment [3] it was 76.7%; in [4] it was 72.4%; in experiment [5] it was 73.7%; in [6], 50.2%. Besides, the growth in [7] was 62.5%; in [8], 73.3%; in [9] it was 87.9%; in [10], 89.2%; in [11], 73.7%; in experiment [12] it was 54.7%. Further, the growth in experiment [13] was 69.4%; in experiment [14], 75.7%; in experiment [15], 60.1%; in experiment [16], 71%; in experiment [17], 65.8%; in experiment [18], 79.8%. Moreover, the growth in experiment [19] is 91.8%; in experiment [20] it was 46.5%.

As for `COc1ccc(/C=N/Nc2c3ccccc3nc3ccccc23)cc1`, the growth in experiment [1] was 88.3%; in experiment [2], 83.4%; in experiment [3], 101%; in [4], 98%; in experiment [5] it was 99.5%; in experiment [6], 90.2%. Further, the growth in [7] was 90.7%; in experiment [8], 96.5%; in experiment [9], 90.8%; in experiment [10] it was 103%; in [11], 90.4%; in experiment [12], 87.9%. Moreover, the growth in [13] was 105%; in [14] it was 93.9%; in [15] it was 103%; in experiment [16], 96%; in [17] it was 90.3%; in [18], 95.4%. The results for the growth in [19] and in experiment [20] were 103% and 106%, respectively.

With `COc1ccc(C(O)c2cc3c(N)c(C(=O)Nc4cccc5ccccc45)sc3nc2C)cc1` (stereo not given), the growth is 23.3% in experiment [1]; 18.6% in experiment [2]; 39.1% in experiment [3]; 25.6% in [4]; -20.2% (active) in experiment [5]; 51% in experiment [6]. Besides, the growth in experiment [7] was 0% (active); in experiment [8], 11.6%; in experiment [9], 16.2%; in [10] it was -34.3% (active); in [11], 1.19% (active); in experiment [12], 12%. Besides, the growth in [13] was 27.7%; in [14], 13.6%; in experiment [15] it was 27%; in experiment [16], 9.53% (active); in [17], 12.9%; in [18], 4.62% (active). The growth in experiment [19] was 35.3%; in experiment [20], 15%.

Turning to `COC(=O)Cn1c2c(c3c(OC)cccc31)C(=O)c1ccccc1-2`, the growth was 91.2% in [1]; 91.4% in experiment [2]; 113% in experiment [3]; 87% in [4]; 112% in experiment [5]; 70.3% in [6]. For the same molecule, the growth was 101% in [7]; 100% in experiment [8]; 86.6% in experiment [9]; 104% in experiment [10]; 104% in experiment [11]; 91.7% in experiment [12]. Besides, the growth in experiment [13] was 95.5%; in experiment [14], 98.5%; in experiment [15] it was 114%; in experiment [16], 97%; in [17] it was 107%; in [18] it was 101%. Besides, the growth in experiment [19] was 101%; in experiment [20], 103%.

Take `Cn1cc(-c2csc(-c3cn(C)c4ccccc34)n2)c2cnccc21`: the growth in experiment [1] was 83.2%; in experiment [2], 112%; in experiment [3] it was 66.6%; in experiment [4] it was 42.1%; in experiment [5], -46.2% (active); in experiment [6] it was 55.5%. Further, the growth in [7] is 16.7%; in experiment [8] it was 15.3%; in [9], -87.9% (active); in experiment [10], -68% (active); in [11] it was 29.2%; in experiment [12], -39.2% (active). The growth was -92.4% (active) in [13]; -17.7% (active) in [14]; -40.7% (active) in [15]; 45.1% in [16]; -73.1% (active) in experiment [17]; -87% (active) in [18]. Besides, the growth in experiment [19] is -58.2% (active); in experiment [20], -82.6% (active).
